According to the OligoGym collection:

target: CACNA1S; assay: pooled miR-30 sensor sort-seq; sequence = guide strand; details: shRNA
Also: reference of the scale not given here.

Sequence	sensor-assay potency score (higher = more potent)
TAGTAGTATGCAAAGTTGGTGC	-0.181
TACATCTTCATCAGCATCTCAG	-0.408
TTCATCAGCATCTCAGTGGTGA	0.298
TCTAGTTGCTGCTTCTCCCGGA	0.563
TTGGACAAGTCGGTGCACCTGA	0.00785
TTGGTGATCTTGAAGATCCTCA	0.453
TCTGAAGTCCTCAACATCCATG	-1.41
ATTAGATTCAAACTCATCGATT	-0.846
TTGTCGAAGTGGAAGTCGCTGT	-0.229
TTGATCTTGAGTGCCGTGCGGA	-0.578
TTGAGGTCCAGTCTTCCCCTGT	-0.528
TTCCAGGAAGTTGTCCACCTGG	-0.276
TTGAGGATCATCTCCAGGGTGA	-0.175
TACACGTAGTAGTAGCCCCTGC	-0.425
TTGAGCAGGATGTAGTTGCCAC	-0.202
ATACTGTACACATTGGCGCTGG	0.068
TCTTGTACTCAGTCTCTCCCTG	0.136
TTTAAGGATCTGATTTCTCATG	-1.14
TAGTATGCAAAGTTGGTGCCAC	0.194
TTGATCAGCCTCATGACACGGA	0.698
TATCTCAGCAAACTGGAGGGGT	-0.123
TTGAGGACAATCTCCACAGTGA	-0.144
TTACCTTCCGTCTTGATCTTGA	0.578
TTCAGCATCTCCACACAGGGTT	0.136

target: CACNA2D4; assay: as above; details: shRNA

Sequence	sensor-assay potency score (higher = more potent)
TTGGAGATCAGAATGAACCCGT	0.657
TTTATACCTGGATAGATCCTGA	-0.0984
TTGTAATAGTCGAACACCAGGG	-0.554
TCGATTGTCTCGGTCCGCCTGG	-0.412
TAATAGTCGAACACCAGGGATT	-1.39
TATACTTCTCAAACACCGGCTC	-0.108
TTGTTGTCGATGACGAAGCAGT	-0.871
TCAGGTGTCAGGAACTTCCTGT	0.631
TTATACTTCTCAAACACCGGCT	-0.014
TTCCAGAGGAATCTTGGCCTGT	0.14
TTTGACTTCTGTCGCCTCCTGC	-0.115
TCTGTGATGCAGTAGATCCAGT	-0.578
